# Measured values from PubChem BioAssay AID624296 (National Center for Advancing Translational Sciences (NCATS), 2012).
# Out of some 350,000 compounds screened, about 9,900 (2.8%) were called active. A call without a number means that no potency is given here. Not shown: some 15% with an inconclusive outcome. The sample holds actives, similar compounds and a random draw of the others, so the mix is not that of the screen. Calls come from the whole dose curve; as a rule, active = well fitted activation curve with a large enough effect; inconclusive = small, poorly fitted or top-dose-only effect; inactive = no such curve, though single readings can be large or run the other way.
# Test: A quantitative high throughput screen for small molecules that induce DNA re-replication in MCF 10a normal breast cells. Note: nearly all actives have a fitted effect of over 50% in size.
# Details: MCF 10A DNA re-replication, Hoechst nuclear intensity, 48 h; series mostly up to 46.1 µM
# Potency is the fitted concentration of half-maximal effect.
row,Structure (SMILES),Potency
1,O=C(COC(=O)CN1C(=O)C2CCCCC2C1=O)Nc1ccc(F)c(F)c1F (stereo not given),inactive
2,COc1ccccc1-n1nnnc1SCC(=O)NC(=O)Cc1ccccc1,inactive
3,Cc1ccc(C(C[N+](=O)[O-])c2c(C)cc3ccccn23)cc1 (stereo not given),20.6 µM (active)
4,O=C(c1ccc(S(=O)(=O)NCc2ccco2)cc1)N1CCN(c2ccccc2)CC1,inactive
5,CCS(=O)(=O)Nc1ccc(C2=NN(C(C)=O)C(c3cccs3)C2)cc1 (stereo not given),9.2 µM (active)
6,CCOc1cc(NC(=O)c2ccccc2C(=O)O)c(OCC)cc1NC(=O)c1ccccc1F,inactive
7,Cc1nnc(SCC(=O)N2CCN(c3ccccc3)CC2)n1-c1ccccc1,inactive
8,COc1ccc(/C=C/C(=O)N2CCCC2)cc1OC,inactive
9,O=S(=O)(NCC1CCCO1)c1ccc2ccccc2c1 (stereo not given),2.91 µM (active)
10,CN(C)S(=O)(=O)c1ccc(C(=O)NCC2(N3CCOCC3)CCCCC2)cc1,inactive
11,CCOCCCNC(=O)c1cc2c(=O)n3ccccc3nc2s1,inactive
12,COc1ccc(OC)c(/C=C/C(=O)OCC(=O)Nc2ccc3c(c2)OCCO3)c1,20.6 µM (active)
13,Cn1cc(/C=C/c2nc3ccccc3c(=O)n2-c2cccc([N+](=O)[O-])c2)c2ccccc21,inactive
14,CC(=O)Nc1ccc(S(=O)(=O)NCCC(=O)N2CCN(c3ccccc3Cl)CC2)cc1,inactive
15,Cc1cccc(C(=O)OCC(=O)NC(C)C2CC3CCC2C3)c1O (stereo not given),inactive
16,Cc1ccc(N(NC(=O)C(C)(C)O)C(=O)c2ccccc2)cc1C,inactive
17,CCN(CC)CCCC(C)n1c2nc(=O)[nH]c(=O)c-2nc2cc(Cl)ccc21 (stereo not given),inactive
18,O=C(N/N=C/c1ccccn1)c1cccnc1,inactive
19,O=C(Nc1cccc(-c2nc3ccccc3[nH]2)c1)c1ccc(C(=O)Nc2cccc(-c3nc4ccccc4[nH]3)c2)cc1,inactive
20,O=C(Nc1ccc(F)cc1)C1CCN(C(=O)c2ccc([N+](=O)[O-])cc2)CC1,inactive
21,N=C1c2ccccc2-c2ccccc21,inactive
22,C/C(=N\Nc1ccccc1)c1cccs1,inactive
23,CC[C@]12c3[nH]c4ccc(OC)cc4c3CCN1C(=O)C(CC(=O)NCc1ccco1)C[C@@H]2C(=O)N1CCN(C(=O)C2CC2)CC1 (stereo not given in full),inactive
24,Cn1cc(CCC(=O)NCc2ccc3c(c2)OCO3)c2ccccc21,inactive
25,O=C(CSC(=S)N1CCOCC1)c1cc(Br)cc(Br)c1O,inactive

row,Structure (SMILES),Potency
1,CCN(CC)C(=O)N(CC)Cc1ccccc1,inactive
2,O=C(COc1ccc(F)cc1Br)NCC1COc2ccccc2O1 (stereo not given),inactive
3,O=C(Nc1ccc(C(F)(F)F)cc1)c1cccc(-n2cnnn2)c1,inactive
4,C=CCSc1nc2ccccc2[nH]1,inactive
5,Cc1cc(C)c[n+](-c2nc3ccccc3nc2[N-]S(=O)(=O)c2cccs2)c1,inactive
6,CCCC(CNC(=O)COC(=O)C1=NNC(=O)CC1)c1ccc(Cl)cc1Cl (stereo not given),inactive
7,COc1ccc(NC(=O)[C@H](NC(=O)[C@@H]2Cc3ccccc3CN2)c2ccccc2)cc1,inactive
8,O=C(/C=C/c1cccc(C(F)(F)F)c1)N1CCN(c2ccccn2)CC1,9.2 µM (active)
9,CCCCC[C@@H]1C=C(C(=O)O)[C@H](c2ccc(C#N)cc2)N1S(=O)(=O)c1ccc(C)cc1,inactive
10,CN(C)CCNC(=O)c1ccc(Cl)c2cc3ccccc3nc12,inactive
11,COc1ccc(C(=O)NCc2ccc(C)cc2)cc1S(=O)(=O)N1CCCC1,inactive
12,CCN(CC)c1ccc(/C=N/NC(=O)c2cnccn2)c(O)c1,18.4 µM (active)
13,CC(=O)c1ccc(NC(=O)c2sc3nc4n(c(=O)c3c2C)CCCCC4)cc1,inactive
14,O=C1C=C(c2ccnc3cc(Cl)ccc23)C[C@@H](c2ccc3c(c2)OCO3)C1,inactive
15,Cc1sc2ncnc(N3CCC(C(=O)Nc4ccc(F)cc4Cl)CC3)c2c1C,inactive
16,Cc1ccc(N2NC(=O)/C(=C/C=C/c3ccco3)C2=O)cc1C,23.1 µM (active)
17,CCCn1c(=NC(C)=O)c(C(=O)OCC)cc2c(=O)n3ccccc3nc21,inactive
18,Cc1cc2nc(C(F)(F)F)cc(-c3cccs3)n2n1,0.92 µM (active)
19,COc1ccc2[nH]c3c(c2c1)CCN1C(=O)C(CC(=O)NCc2cccc(C(F)(F)F)c2)C[C@H](C(=O)N2CCOCC2)[C@@]31C (stereo not given in full),inactive
20,CCOC(=O)CSC1=C(C#N)C(c2sccc2C)CC(=O)N1 (stereo not given),2 µM (active)
21,COCC(=O)N(C)[C@H]1C[C@H]2c3cc(Oc4ccccc4C)ccc3CCN2C(=O)[C@H]1[C@H](C)O,inactive
22,O=C(N[C@@H]1C/C=C\C[C@@H](CC(=O)N(CCO)Cc2ccccc2)C(=O)N[C@H](Cc2ccccc2)COC1=O)OCC1c2ccccc2-c2ccccc21,inactive
23,CC1CCCCC1NC(=O)Cn1c(=O)cnc2ccccc21 (stereo not given),inactive
24,Cc1ccccc1N1CCN(C(=O)c2cccnc2)CC1,inactive
25,O=C1CCC/C=C/C[C@@H](CC(=O)N(CCO)Cc2ccccc2)C(=O)NC[C@H](c2ccccc2)O1,inactive

row,Structure (SMILES),Potency
1,COc1cc(C(=O)NCC2(c3ccccc3)CCCC2)ccc1OC(C)C,inactive
2,COc1cc2[nH]c(O)c(C=O)c2cc1OC,inactive
3,Cc1ccc2nc(Nc3ccccc3)cc(C)c2c1,inactive
4,Cc1ccc(O)c(NC(=S)NC(=O)COc2ccc(Br)cc2)c1,20.6 µM (active)
5,CCCN1CCn2c3c(c4cc(Br)ccc42)CCCC31 (stereo not given),23.1 µM (active)
6,Cc1c(Cl)cccc1NC(=O)CC1SC(=NCC2CCCO2)NC1=O (stereo not given),inactive
7,CCC(C)N1C(=O)S/C(=C/c2ccc(Sc3nc4ccccc4[nH]3)o2)C1=O (stereo not given),8.2 µM (active)
8,Cc1ccc(NC(=O)C(c2ccccc2)N2CCN(C(=O)c3ccco3)CC2)cc1 (stereo not given),inactive
9,COc1cc(C(=O)CCc2ccc3c(c2)OCO3)cc(OC)c1OC,inactive
10,COc1cc(NC(=O)COC(=O)c2cc(S(=O)(=O)N3CCOCC3)ccc2F)cc(OC)c1,inactive
11,O=C(CC(=O)c1cccnc1)c1ccccc1,inactive
12,Cc1cccc(-c2nc3ccccc3c(=O)n2NC(=O)Cc2ccc(Cl)cc2)c1,inactive
13,C#CCOCCOCCOCCNc1nc(N2CCOCC2)nc(N2CCN(C(=O)[C@H](Cc3ccc(O)cc3)n3cc(CCO)nn3)CC2)n1,inactive
14,COCc1nnc(NC(=O)c2ccc3c(c2)OCO3)s1,inactive
15,O=c1oc2ccccc2cc1-c1cn(-c2ccccc2)c(=S)[nH]1,5.8 µM (active)
16,CN(C)CCCN(C(=O)COc1ccccc1)c1nc2c(Cl)cccc2s1,inactive
17,CC1CCCCC1NC(=O)COC(=O)Cc1ccc(Cl)cc1 (stereo not given),inactive
18,O=C(Cn1cc(C(F)(F)F)ccc1=O)Nc1ccc2c(c1)OCCO2,inactive
19,COc1ccc(N2CCN(C(CNS(=O)(=O)c3ccc(C)cc3)c3ccccc3)CC2)cc1 (stereo not given),inactive
20,O=C(CC1SC(N2CCOCC2)=NC1=O)Nc1ccccc1F (stereo not given),inactive
21,O=C(CN1C(=O)COc2ccccc21)NCCN1CCc2ccccc2C1,inactive
22,Cc1ccc2nc3c(cc(C(=O)NCCc4ccccc4)c(=N)n3CC3CCCO3)c(=O)n2c1 (stereo not given),6.51 µM (active)
23,CN(CC(=O)NCCc1ccc(S(N)(=O)=O)cc1)CC(=O)Nc1ccc(Cl)cc1,inactive
24,O=C(c1cc(=O)c2ccccc2o1)N1CCN(c2ccccc2)CC1,inactive
25,COc1cc(C2C(C(=O)c3ccc(C)o3)=C(O)C(=O)N2Cc2cccnc2)ccc1O (stereo not given),inactive

row,Structure (SMILES),Potency
1,Cc1nc2ccccc2c(=O)n1Cc1ccc([N+](=O)[O-])cc1,inactive
2,CC(=O)Nc1ccc(S(=O)(=O)NC(C)C(=O)OCCOc2ccc(F)cc2)cc1 (stereo not given),inactive
3,CC(=O)Nc1cccc(-c2cnc3ccccc3n2)c1,inactive
4,CC(=O)Nc1ccc(-c2cn3cccnc3n2)cc1,inactive
5,Cc1ccc(S(=O)(=O)N2CCCCC2)cc1NC(=O)CCNC(=O)c1ccccc1,inactive
6,CCOC(=O)c1c(C)oc2cc(Sc3ccccc3)c(O)c(O)c12,inactive
7,COc1cc(OC)cc(-c2c(C#Cc3ccsc3)c3cc(-c4ccc(OC)cc4F)ccc3n2C)c1,0.326 µM (active)
8,OCc1ccc(OCCCOc2cccc3cccnc23)cc1,inactive
9,Nc1ccc2c(c1)C(O)c1ccc(Cl)cc1-2 (stereo not given),inactive
10,CC(=O)Nc1ccc(S(=O)(=O)NCC(=O)OCC(=O)c2ccc[nH]2)cc1,inactive
11,CC(=O)Oc1ccc(C(C)=O)c2c1OCCO2,inactive
12,COC(=O)c1ccc(CNC(=O)c2ccc(S(=O)(=O)N3CCCCCC3)cc2)cc1,inactive
13,COc1ccc2nc(Nc3nc(-c4cc5ccccc5oc4=O)cs3)sc2c1,5.8 µM (active)
14,Cc1ccsc1C(=O)NC1CCCCC1C (stereo not given),inactive
15,CSCCNC(=O)c1ccc2nc(Cc3ccccc3F)oc2c1,inactive
16,O=C(Nc1ccn(CCCNCc2ccc3[nH]ccc3c2)c(=O)n1)OCc1ccccc1,inactive
17,Nc1ncnc2c1ncn2[C@@H]1O[C@H](CNCc2cccn2-c2nccs2)[C@@H](O)[C@H]1O,inactive
18,COC1=NC2=NCCN2C(OC)=N1,inactive
19,COc1ccc(OC)c(S(=O)(=O)Nc2c(C)nn(C)c2C)c1,inactive
20,COc1ccc(OCCNC(=O)c2cc(C3CC3)nc3c2cnn3C(C)C)cc1,inactive
21,COc1ccc(OC)c2c(N)c(C#N)c(C(F)(F)C(F)(F)F)nc12,inactive
22,O=C(Cc1ccc(Cl)cc1)c1ccccc1,inactive
23,CCCSc1nc(NCc2ccco2)c2c3c(sc2n1)COC(C)(CC)C3 (stereo not given),23.1 µM (active)
24,O=C(CSc1cccc[n+]1[O-])c1ccc(-c2ccccc2)cc1,8.2 µM (active)
25,C=CCC[C@H](Cc1ccc(F)cc1)C(=O)OC[C@H](C)NC(=O)[C@H](CC=C)CC(=O)N(CCO)Cc1ccccc1,inactive
